According to PubChem BioAssay:
Activity calls are given as the source filed them. Unless noted, how the calls were made is not given here.

Columns and labels:
[1] = system: Wnt5a (protein binding on small-molecule microarray); experiment: Wnt5a binders on small-molecule microarray, primary screen, biophysical, 635/667 nm fluorescence (AID 1142); details: 635 nm fluorescence, higher = more signal;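 further: fluorescence read at 667 nm with signal to noise per printed feature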
[2] = cell viability in Huh7 cells, primary screen, cytotoxicity control for HCV replication inhibitor project, CellTiter-Glo luminescence, basal, 48 h (AID 1143); details: Huh7 HCV replicon, higher = more signal, called active from +8 up or from −8 down;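 further: Huh7 hepatoma cells carrying a hepatitis C replication reporter with no stimulus; test concentration not given here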
[3] = P. aeruginosa biofilm formation inhibitors, primary screen, PAO1 strain, BacTiter-Glo luminescence, LB-PBS (AID 1144); details: 12 h, higher = more signal
[4] = CREB reporter modulators without forskolin, primary screen, cell-based, PC12, CRE-LacZ reporter, unstimulated (AID 1145); details: no forskolin, luminescence, 4.5 h, higher = more signal, called active from +8 up or from −8 down
[5] = CREB reporter modulators under forskolin, primary screen, cell-based, PC12, CRE-LacZ reporter, forskolin-stimulated (AID 1146); details: luminescence, 4.5 h, higher = more signal, called active from +8 up or from −8 down;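 further: PC12 cells with 6xCRE LacZ reporter stimulated by forskolin 10 µM; beta-galactosidase reporter signal reflecting CREB driven transcription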
[6] = target: Streptavidin (Streptomyces avidinii) (UniProt P22629); experiment: streptavidin binders on small-molecule microarray, primary screen, artefact control for SMM compound annotation, biophysical, 635/667 nm fluorescence (AID 1147); details: streptavidin binding, higher = more signal;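 further: signal reflects streptavidin binding to arrayed compounds as a control protein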
[7] = small-molecule binders of probe aInhba, primary screen, biochemical, small-molecule microarray, 635/667 nm fluorescence (AID 1148); details: higher = more signal;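 further: score merges 667nm spot fluorescence with signal-to-noise for antibody binding to printed compounds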
[8] = target: Torsin-1A (Homo sapiens) (UniProt O14656); experiment: torsin A binders from cell lysate, primary screen, small-molecule microarray, wild-type, 635/667 nm (AID 1149); details: COS7 hTOR1A-WT lysate, 635 nm fluorescence, higher = more signal
[9] = target: Torsin-1A (Homo sapiens) (UniProt O14656); experiment: small-molecule binders of mutant TOR1A in lysate, primary screen, cell lysate, small-molecule microarray, COS7 lysate, 635/667 nm fluorescence (AID 1150); details: COS7 hTOR1A mutant lysate, 635 nm fluorescence, higher = more signal;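 further: score pools 667 nm emission and signal to noise measuring lysate protein binding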
[10] = system: Sonic hedgehog protein (Shh); experiment: small-molecule binders of Shh protein, primary screen, biochemical, small-molecule microarray, 635/667 nm fluorescence (AID 1151); details: small-molecule microarray binding, 635 nm fluorescence; higher = more signal;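 further: Shh protein binding to compounds spotted on small-molecule microarray slides; score combines spot fluorescence intensity with signal-to-noise across triplicate slides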
[11] = E. coli DRC41 culture turbidity changes, primary screen, E. coli filamentation inducer project, strain DRC41, OD650, 48 h (AID 1152);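 further: E. coli MC1000 strain DRC41 lacking acrAB efflux pump and sulA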; details: E. coli DRC41 (acrAB sulA), higher = more signal, called active from +8 up or from −8 down
[12] = small-molecule binders of probe aLefty1, primary screen, biochemical, small-molecule microarray, 635/667 nm fluorescence (AID 1153); details: higher = more signal;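 further: score merges spot fluorescence with signal-to-noise ratio from the scanned slide images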
[13] = PSAC antagonists in infected red cells, primary screen, cell-based, P. falciparum Indochina, OD700, 1 h (AID 1154); details: P. falciparum Indochina infected RBC osmotic lysis, higher = more signal, called active from +8 up or from −8 down
[14] = PSAC antagonists in infected red cells, primary screen, cell-based, P. falciparum Indochina, OD700, 2 h (AID 1155);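 further: lysis reports solute entry through the parasite surface anion channel PSAC; channel blockers reduce lysis of infected cells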; details: P. falciparum Indochina infected erythrocytes, osmotic lysis OD700; higher = more signal, called active from +8 up or from −8 down
[15] = osmotic lysis modulators in infected erythrocytes, primary screen, PSAC antagonist project, cell-based, P. falciparum Indochina, OD700, 3 h (AID 1156); details: higher = more signal, called active from +8 up or from −8 down
[16] = PSAC antagonists in infected red cells, primary screen, cell-based, P. falciparum Indochina, OD700, 18 h (AID 1157); details: P. falciparum Indochina infected erythrocytes, osmotic lysis OD700, 18 h; higher = more signal, called active from +8 up or from −8 down
[17] = modulators of S6 phosphorylation in cells, primary screen, cell-based, A549, cytoblot, luminescence, serum-stimulated (AID 1158); details: A549 phospho-S6 cytoblot, 5 h, higher = more signal;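 further: serum-stimulated A549 lung adenocarcinoma cells; signal is phosphorylated S6 detected by cytoblot immunostaining with HRP secondary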
[18] = target: NADPH oxidase 2 (Homo sapiens) (UniProt P04839); experiment: NOX2-dependent H2O2 signal modulators, primary screen, NOX inhibitor project, cell-based, HEK293-NOX2, PMA-stimulated, Amplex Red fluorescence (AID 1159); details: 45 min, higher = more signal, called active from +8 up or from −8 down; further: test concentration not given here
[19] = target: NADPH oxidase 4 (Homo sapiens) (UniProt Q9NPH5); experiment: NOX4-dependent H2O2 signal modulators, primary screen, NOX inhibitor project, cell-based, HEK293-NOX4, tetracycline-induced, Amplex Red fluorescence (AID 1160); details: 45 min, higher = more signal, called active from +8 up or from −8 down
[20] = target: NADPH oxidase 5 (Homo sapiens) (UniProt Q96PH1); experiment: NOX5-dependent H2O2 signal modulators, primary screen, NOX inhibitor project, cell-based, HEK293-NOX5, Amplex Red fluorescence (AID 1161); details: HEK293-NOX5, ionomycin, 45 min, higher = more signal
Chain of NADPH oxidase 5 (Homo sapiens) (Q96PH1 whole entry, looked up): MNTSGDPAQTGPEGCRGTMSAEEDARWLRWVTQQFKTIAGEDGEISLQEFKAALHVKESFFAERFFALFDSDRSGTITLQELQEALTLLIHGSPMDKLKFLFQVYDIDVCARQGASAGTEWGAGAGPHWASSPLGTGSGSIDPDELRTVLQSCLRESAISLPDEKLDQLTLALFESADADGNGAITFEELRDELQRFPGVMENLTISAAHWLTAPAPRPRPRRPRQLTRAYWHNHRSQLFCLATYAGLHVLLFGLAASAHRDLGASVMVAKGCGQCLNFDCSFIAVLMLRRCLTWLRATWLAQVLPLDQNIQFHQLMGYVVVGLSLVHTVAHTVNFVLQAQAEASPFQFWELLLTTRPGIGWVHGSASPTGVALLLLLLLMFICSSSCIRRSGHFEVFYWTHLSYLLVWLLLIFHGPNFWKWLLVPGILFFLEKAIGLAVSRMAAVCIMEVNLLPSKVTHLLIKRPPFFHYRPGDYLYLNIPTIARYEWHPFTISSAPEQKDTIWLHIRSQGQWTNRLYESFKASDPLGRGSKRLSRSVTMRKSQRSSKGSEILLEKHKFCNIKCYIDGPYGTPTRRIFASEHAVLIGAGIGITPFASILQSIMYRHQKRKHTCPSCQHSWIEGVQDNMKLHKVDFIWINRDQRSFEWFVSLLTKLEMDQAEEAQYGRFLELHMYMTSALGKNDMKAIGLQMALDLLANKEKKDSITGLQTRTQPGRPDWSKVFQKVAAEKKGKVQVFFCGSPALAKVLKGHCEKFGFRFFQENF

Chain of Torsin-1A (Homo sapiens) (O14656 whole entry, looked up): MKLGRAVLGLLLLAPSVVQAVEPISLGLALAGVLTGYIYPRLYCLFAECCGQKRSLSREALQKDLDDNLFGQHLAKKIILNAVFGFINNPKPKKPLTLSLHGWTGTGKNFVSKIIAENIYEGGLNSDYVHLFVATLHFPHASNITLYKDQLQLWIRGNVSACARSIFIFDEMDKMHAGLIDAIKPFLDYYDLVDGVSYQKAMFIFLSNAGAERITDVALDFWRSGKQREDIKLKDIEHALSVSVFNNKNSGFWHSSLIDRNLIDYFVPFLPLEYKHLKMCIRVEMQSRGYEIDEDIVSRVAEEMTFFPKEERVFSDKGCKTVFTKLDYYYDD
Chain of Streptavidin (Streptomyces avidinii) (P22629 whole entry, looked up): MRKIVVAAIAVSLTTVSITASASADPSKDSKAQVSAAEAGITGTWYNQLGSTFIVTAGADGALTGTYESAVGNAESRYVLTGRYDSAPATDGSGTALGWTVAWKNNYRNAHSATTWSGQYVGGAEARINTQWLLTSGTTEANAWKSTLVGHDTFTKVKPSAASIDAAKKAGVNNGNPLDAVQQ
Chain of NADPH oxidase 2 (Homo sapiens) (P04839 whole entry, looked up): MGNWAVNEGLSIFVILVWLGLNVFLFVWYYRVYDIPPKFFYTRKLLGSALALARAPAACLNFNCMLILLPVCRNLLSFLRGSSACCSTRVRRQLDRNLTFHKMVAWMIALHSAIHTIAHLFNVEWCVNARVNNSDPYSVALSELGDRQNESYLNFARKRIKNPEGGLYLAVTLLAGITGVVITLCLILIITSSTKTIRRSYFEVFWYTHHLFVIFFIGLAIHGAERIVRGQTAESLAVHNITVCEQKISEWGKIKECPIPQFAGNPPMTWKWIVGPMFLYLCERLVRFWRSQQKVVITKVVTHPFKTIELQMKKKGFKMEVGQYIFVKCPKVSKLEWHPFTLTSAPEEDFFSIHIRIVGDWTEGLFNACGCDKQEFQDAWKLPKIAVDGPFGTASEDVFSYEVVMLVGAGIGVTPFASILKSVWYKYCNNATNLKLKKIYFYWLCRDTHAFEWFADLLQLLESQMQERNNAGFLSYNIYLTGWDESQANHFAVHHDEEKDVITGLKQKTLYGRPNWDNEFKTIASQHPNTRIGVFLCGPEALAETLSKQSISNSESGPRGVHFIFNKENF
Chain of NADPH oxidase 4 (Homo sapiens) (Q9NPH5 whole entry, looked up): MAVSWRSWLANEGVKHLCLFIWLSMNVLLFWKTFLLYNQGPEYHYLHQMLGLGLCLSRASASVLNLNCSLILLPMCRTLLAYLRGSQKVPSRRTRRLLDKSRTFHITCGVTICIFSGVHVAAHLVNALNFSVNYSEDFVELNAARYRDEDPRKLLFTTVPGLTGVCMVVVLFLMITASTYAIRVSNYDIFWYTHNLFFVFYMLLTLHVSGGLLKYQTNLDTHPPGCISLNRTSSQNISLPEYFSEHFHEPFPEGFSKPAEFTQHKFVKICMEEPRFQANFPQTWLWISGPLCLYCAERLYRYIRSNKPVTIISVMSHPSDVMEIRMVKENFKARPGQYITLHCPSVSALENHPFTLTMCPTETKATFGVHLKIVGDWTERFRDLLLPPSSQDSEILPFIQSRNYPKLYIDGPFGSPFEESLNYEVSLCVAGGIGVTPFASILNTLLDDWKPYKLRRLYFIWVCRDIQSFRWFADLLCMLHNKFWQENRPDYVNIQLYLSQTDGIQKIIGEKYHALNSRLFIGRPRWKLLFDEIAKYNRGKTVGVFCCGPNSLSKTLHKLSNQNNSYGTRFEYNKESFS

| Structure (SMILES) | composite z-score [1] | z-score [2] | z-score [3] | z-score [4] | z-score [5] | composite z-score [6] | composite z-score [7] | composite z-score [8] | composite z-score [9] | composite z-score [10] | z-score [11] | composite z-score [12] | z-score [13] | z-score [14] | z-score [15] | z-score [16] | z-score [17] | z-score [18] | z-score [19] | z-score [20] |
| --- | --- | --- | --- | --- | --- | --- | --- | --- | --- | --- | --- | --- | --- | --- | --- | --- | --- | --- | --- | --- |
| CC(C)C(CO)N1C(=O)[C@@H]2[C@H]3C(=O)OCC=C[C@H]3OC23C=CCN(c2ccc4ccccc4c2)C(=O)[C@@H]13 (stereo not given in full) | -0.0522 | -0.372 (inactive) | 2.05 (inactive) | 0.732 (inactive) | 0.755 (inactive) | -0.818 | -0.179 | -0.905 | -2.07 | -0.506 | -0.165 (inactive) | -0.147 | 0.244 (inactive) | 0.884 (inactive) | 0.686 (inactive) | 0.6 (inactive) | -0.575 | 0.902 (inactive) | 0.357 (inactive) | 1.74 |
| O=C1C[C@@](C(=O)O)(c2ccc([N+](=O)[O-])cc2)[C@@H](c2ccc(CO)cc2I)N1CC12CC3CC(CC(C3)C1)C2 | 0.0743 | -5.39 (inactive) | -0.142 (inactive) | 0.468 (inactive) | 3.72 (inactive) | 0.975 | -0.12 | 0.663 | 0.381 | 0.617 | -0.455 (inactive) | 0.271 | 27.4 (active) | 22.3 (active) | 3.79 (inactive) | 2.73 (inactive) | -0.429 | 1.11 (inactive) | -0.681 (inactive) | 1.72 |
| C=C(C)[C@@H]1CC=C(C(O)C2C=CC3C(=O)N(Cc4ccccc4)C(=O)C3N2n2cnnc2)CC1 (stereo not given in full) | -0.0115 | -4.22 (inactive) | -1.38 (inactive) | 0.22 (inactive) | -0.0578 (inactive) | 0.258 | 0.0314 | 0.0146 | -0.388 | -0.408 | -1.05 (inactive) | 0.298 | 1.48 (inactive) | -0.289 (inactive) | 1.28 (inactive) | -1.38 (inactive) | 1.65 | -3.5 (inactive) | -2.39 (inactive) | -3.6 |
| C=CCC(OC(C)=O)[C@@H]1[C@@H](N(Cc2ccc(-c3cccc(C(F)(F)F)c3)o2)C(=O)Cc2ccc(OC)cc2)c2cc(OCCCO)ccc2N1C(=O)Cc1ccc(OC)cc1 (stereo not given in full) | -0.294 | -3.06 (inactive) | -1.7 (inactive) | 0.484 (inactive) | 0.609 (inactive) | -1.01 | -0.154 | -2.51 | -1.2 | 0.514 | 1.12 (inactive) | -0.0547 | 1.66 (inactive) | -0.139 (inactive) | 0.777 (inactive) | -0.176 (inactive) | 1.37 | -2.27 (inactive) | -1.82 (inactive) | -1.89 |
| COc1cc(CO)cc(I)c1O[C@H]1C=C(C(=O)NCCO)C[C@@H](N(CCc2cccc(F)c2)C(=O)CCC2CCCC2)[C@@H]1O | 1.38 | -6.09 (inactive) | -0.986 (inactive) | 6.93 (inactive) | -0.374 (inactive) | 0.628 | 0.0872 | 0.727 | 1.26 | 1.89 | -0.429 (inactive) | 0.437 | 16.3 (active) | 3.94 (inactive) | 4.42 (inactive) | 1.53 (inactive) | -0.165 | 1.47 (inactive) | 0.145 (inactive) | -2.23 |
| C=CCCN(CC#C[C@H]1Oc2ccccc2S(=O)(=O)N2CCC[C@@H]12)S(=O)(=O)c1ccc(C)cc1 | 0.264 | -1.57 (inactive) | 0.592 (inactive) | 0.761 (inactive) | 3.31 (inactive) | -0.198 | -0.0471 | 0.554 | -0.109 | 0.624 | -1.88 (inactive) | 0.0443 | 3.75 (inactive) | 0.451 (inactive) | 0.123 (inactive) | 0.182 (inactive) | -0.23 | 0.744 (inactive) | -1.54 (inactive) | -0.909 |
| COCCCNC(=O)[C@@]1(Sc2ccc(C)cc2)CC(=O)N(Cc2ccccc2)[C@@H]1c1ccc(CO)cc1 | -0.114 | 0.101 (inactive) | -0.578 (inactive) | -0.438 (inactive) | 0.579 (inactive) | -0.82 | -0.0193 | 0.366 | -0.607 | -0.168 | 0.186 (inactive) | -1.12 | 1.25 (inactive) | 0.505 (inactive) | 1.14 (inactive) | 0.107 (inactive) | -0.0519 | 0.462 (inactive) | 0.917 (inactive) | 0.162 |
| C=CCNC(=O)[C@H]1[C@@H]2C(=O)O[C@@H](c3ccccc3)[C@@H](c3ccccc3)N2[C@@H](c2ccc(O)cc2)[C@]12C(=O)Nc1ccc(C#Cc3ccc(OC)cc3)cc12 | 0.555 | -3.44 (inactive) | -0.182 (inactive) | -0.141 (inactive) | 0.468 (inactive) | 0.252 | -0.0523 | 0.11 | 0.117 | 0.667 | -0.837 (inactive) | -0.0084 | 2.41 (inactive) | 1.05 (inactive) | -0.99 (inactive) | 0.859 (inactive) | -0.294 | 0.143 (inactive) | -2.18 (inactive) | -0.436 |
